Experimental data taken from PubChem BioAssay (EPA / NIEHS).
Results filed as inconclusive are left out. The source made the active and inactive calls. The calls were made as follows, unless noted: active = hit-call score of the fitted dose curve at least 0.9, where 1 is the maximum; inactive = score below 0.9.

What was measured:
[1] = biological target: human CYP19A1, CYP19A1 (gene 1588) (UniProt P11511); assay: NVS_ADME_hCYP19A1: NovaScreen (NVS) CYP450-related Enzyme Activity (ADME) Assay for human CYP19A1 (AID 2283098; active = hit-call score of the fitted dose curve at least 0.9, where 1 is the maximum;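 as to AC50: potency for inhibitors seen as loss of fluorescent enzyme signal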)
human CYP19A1, CYP19A1 (gene 1588), sequence (P11511 whole entry, looked up): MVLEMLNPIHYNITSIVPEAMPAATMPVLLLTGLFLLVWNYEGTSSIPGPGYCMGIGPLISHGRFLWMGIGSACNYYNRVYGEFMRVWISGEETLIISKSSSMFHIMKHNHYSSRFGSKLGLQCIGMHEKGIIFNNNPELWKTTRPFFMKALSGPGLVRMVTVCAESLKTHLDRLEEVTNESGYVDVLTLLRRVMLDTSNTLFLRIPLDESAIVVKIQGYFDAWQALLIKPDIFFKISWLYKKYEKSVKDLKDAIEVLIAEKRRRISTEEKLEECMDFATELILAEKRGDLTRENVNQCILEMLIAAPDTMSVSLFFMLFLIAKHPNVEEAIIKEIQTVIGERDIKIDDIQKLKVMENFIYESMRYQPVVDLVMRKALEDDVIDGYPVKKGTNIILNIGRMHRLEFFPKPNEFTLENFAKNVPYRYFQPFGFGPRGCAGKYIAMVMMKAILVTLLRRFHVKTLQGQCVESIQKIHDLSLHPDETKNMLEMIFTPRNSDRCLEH
Outline: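 Primary testing was in duplicate at a single 10 uM concentration, with actives followed up in concentration-response series. Fluorescence read-out of recombinant enzyme activity at 0.5 h, cell-free. Acetonitrile was the negative-control baseline.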

[2] = read-out: Interleukin-1 alpha (IL1a), IL1A (gene 3552); assay: BSK_LPS_IL1a: BioMAP Diversity Plus: LPS Assay for Interleukin-1 alpha (IL1a) Biomarker Activity (AID 2283080); settings: primary human HUVEC with PBMC; actives raise or lower the signal
Outline: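 Human umbilical vein endothelial cells co-cultured with peripheral blood mononuclear cells were LPS-stimulated and exposed to test chemicals for 24 h. IL-1 alpha was quantified by ELISA, with bidirectional curve fitting against DMSO as the negative control and baseline.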

[3] = BSK_LPS_PGE2: BioMAP Diversity Plus: LPS Assay for Prostaglandin E2 (PGE2) Biomarker Activity (AID 2283082); settings: primary human HUVEC with PBMC; actives raise or lower the signal;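 as to AC50: secreted prostaglandin E2 measured by ELISA in LPS-stimulated co-culture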
Outline: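 ELISA read-out of PGE2 from human umbilical vein endothelial cells co-cultured with peripheral blood mononuclear cells under LPS, 24 h post-dose. Gain or loss of signal scored relative to DMSO baseline.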

[4] = read-out: Macrophage colony-stimulating factor (MCSF), CSF1 (gene 1435); assay: BSK_LPS_MCSF: BioMAP Diversity Plus: LPS Assay for Macrophage colony-stimulating factor (MCSF) Biomarker Activity (AID 2283083); settings: primary human HUVEC with PBMC; actives raise or lower the signal
Outline: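 Human umbilical vein endothelial cells co-cultured with peripheral blood mononuclear cells were exposed to compound for 24 h. M-CSF levels were measured by ELISA, and bidirectional curve fitting used DMSO as the negative control and baseline.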

[5] = read-out: Tissue Factor, F3 (gene 2152); assay: BSK_LPS_TissueFactor: BioMAP Diversity Plus: LPS Assay for Tissue Factor Biomarker Activity (AID 2283084); settings: primary human HUVEC with PBMC; actives raise or lower the signal
Outline: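 Human umbilical vein endothelial cells co-cultured with peripheral blood mononuclear cells were dosed and stimulated with LPS. Cell-surface CD142 was quantified by ELISA at 24 h. Activity was fitted bidirectionally against DMSO baseline.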

[6] = read-out: Tumor necrosis factor (Homo sapiens) (UniProt P01375); assay: BSK_LPS_TNFa: BioMAP Diversity Plus: LPS Assay for Tumour Necrosis Factor alpha (TNFa) Biomarker Activity (AID 2283085); settings: primary human HUVEC with PBMC; actives raise or lower the signal;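 as to AC50: TNFa protein level quantified by ELISA in the co-culture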
Outline: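 HUVEC/PBMC co-culture, LPS-stimulated; 24 h post-dose; TNFa by ELISA; gain or loss of signal fitted bidirectionally vs DMSO baseline.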

[7] = read-out: Vascular cell adhesion molecule 1 (VCAM1), VCAM1 (gene 7412); assay: BSK_LPS_VCAM1: BioMAP Diversity Plus: LPS Assay for Vascular cell adhesion molecule 1 (VCAM1) Biomarker Activity (AID 2283086); settings: primary human HUVEC with PBMC; actives raise or lower the signal
Outline: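 ELISA read-out of VCAM-1 at 24 h post-dosing in an LPS-driven HUVEC/PBMC primary human co-culture; gain or loss of signal fitted bidirectionally against DMSO baseline. Cytotoxicity tracked in parallel cultures by SRB total-protein staining.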

CD38, CD38 (gene 952) = assay: BSK_SAg_CD38: BioMAP Diversity Plus: SAg Assay for CD38 Biomarker Activity (AID 2283087); settings: primary human HUVEC with PBMC; actives raise or lower the signal
Outline: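 Measures CD38 on a human endothelial/PBMC co-culture driven by SEB and TSST-1, 24 h after compound exposure, using ELISA with fluorescence detection; DMSO defines baseline for bidirectional curve fitting.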

CD40, CD40 (gene 958) = assay: BSK_SAg_CD40: BioMAP Diversity Plus: SAg Assay for CD40 Biomarker Activity (AID 2283088); settings: primary human HUVEC with PBMC; actives raise or lower the signal
Outline: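 Human umbilical vein endothelial cells co-cultured with PBMC; CD40 levels measured by ELISA with fluorescence read-out 24 h after chemical dosing. Gain or loss of signal fitted bidirectionally against DMSO baseline.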

CD69, CD69 (gene 969) = assay: BSK_SAg_CD69: BioMAP Diversity Plus: SAg Assay for CD69 Biomarker Activity (AID 2283089); settings: primary human HUVEC with PBMC; actives raise or lower the signal;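 as to AC50: cell surface CD69 protein quantified by ELISA with fluorescence detection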
Outline: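 Values derive from bidirectional fitting relative to DMSO vehicle. Cells: umbilical vein endothelium plus peripheral blood mononuclear cells, treated 24 h before fluorescent ELISA for CD69.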

[8] = read-out: Monocyte Chemoattractant Protein-1 (MCP1), CCL2 (gene 6347); assay: BSK_SAg_MCP1: BioMAP Diversity Plus: SAg Assay for Monocyte Chemoattractant Protein-1 (MCP1) Biomarker Activity (AID 2283090); settings: primary human HUVEC with PBMC; actives raise or lower the signal
Outline: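 Values derive from bidirectional fitting of ELISA-measured MCP1 against DMSO controls. Readings were taken 24 h after dosing human vascular endothelial cells co-cultured with peripheral blood mononuclear cells under superantigen stimulation.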

[9] = read-out: E-selectin (Homo sapiens) (UniProt P16581); assay: BSK_SAg_Eselectin: BioMAP Diversity Plus: SAg Assay for Eselectin Biomarker Activity (AID 2283091); settings: primary human HUVEC with PBMC; actives raise or lower the signal
Outline: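 HUVEC co-cultured with PBMC, compound dosed then read at 24 h; E-selectin measured by ELISA. Activity fitted bidirectionally against DMSO as negative control and baseline.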

[10] = read-out: Monokine induced gamma interferon (MIG), CXCL9 (gene 4283); assay: BSK_SAg_MIG: BioMAP Diversity Plus: SAg Assay for Monokine induced gamma interferon (MIG) Biomarker Activity (AID 2283092); settings: primary human HUVEC with PBMC; actives raise or lower the signal
Outline: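 Values reflect bidirectional fitting of ELISA-measured MIG against DMSO vehicle, taken 24 h after dosing of a co-culture of human umbilical vein endothelial cells and peripheral blood mononuclear cells.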

[11] = BSK_SAg_PBMCCytotoxicity: PBMC Cytotoxicity Assessment in the BioMAP Diversity Plus: SAg Assay (AID 2283093); settings: primary human HUVEC with PBMC;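 also: PBMC viability measured as Alamar Blue reduction fluorescence at 546/580 nm; fitted both ways against DMSO so a hit may be loss or gain of signal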;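 as to AC50: PBMC superantigen activated with SEB plus TSST-1 one hour after compound addition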
Outline: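 Alamar Blue reduction (6 h, ex/em 546/580 nm) read after 90 h culture of PBMC pre-dosed 1 h then stimulated with SEB plus TSST-1, 20 ng/mL each. Gain or loss of signal fitted relative to DMSO.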

[12] = read-out: Interleukin-8 (IL8), CXCL8 (gene 3576); assay: BSK_SAg_IL8: BioMAP Diversity Plus: SAg Assay for Interleukin-8 (IL8) Biomarker Activity (AID 2283094); settings: primary human HUVEC with PBMC; actives raise or lower the signal
Outline: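 HUVEC/PBMC co-culture, 24 h post-dose; IL-8 by ELISA. Gain or loss of signal fitted bidirectionally vs DMSO baseline.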

[13] = BSK_SAg_Proliferation: Cell Proliferation Assessment in the BioMAP Diversity Plus: SAg Assay (AID 2283095); settings: primary human HUVEC with PBMC;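 also: relative cell number as total protein by SRB absorbance in sub-confluent culture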
Outline: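 HUVEC/PBMC co-culture, 96-well. TCA-fixed (10%), 0.1% SRB stain, A560 at 96 h. Protein content used as viability readout; bidirectional fitting vs DMSO control.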

[14] = BSK_SAg_SRB: Viability Assessment in the BioMAP Diversity Plus: SAg Assay (AID 2283096); settings: primary human HUVEC with PBMC;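 also: cells read one day after compound addition; hits may be either gain or loss of signal compared with DMSO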
Outline: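 SRB absorbance at 560 nm served as the viability read-out. Cells (HUVEC plus peripheral blood mononuclear cells) were TCA-fixed and stained 24 h post-dosing; activity fitted in both directions against DMSO controls.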

Measured: AC50

Tumor necrosis factor (Homo sapiens), sequence (P01375 whole entry, looked up): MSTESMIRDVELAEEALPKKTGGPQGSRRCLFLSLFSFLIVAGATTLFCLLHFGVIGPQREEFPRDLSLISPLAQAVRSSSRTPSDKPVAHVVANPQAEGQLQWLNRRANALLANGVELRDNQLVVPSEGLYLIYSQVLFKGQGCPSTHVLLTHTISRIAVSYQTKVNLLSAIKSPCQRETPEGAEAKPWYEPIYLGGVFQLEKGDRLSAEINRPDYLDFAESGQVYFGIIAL
E-selectin (Homo sapiens), sequence (P16581 whole entry, looked up): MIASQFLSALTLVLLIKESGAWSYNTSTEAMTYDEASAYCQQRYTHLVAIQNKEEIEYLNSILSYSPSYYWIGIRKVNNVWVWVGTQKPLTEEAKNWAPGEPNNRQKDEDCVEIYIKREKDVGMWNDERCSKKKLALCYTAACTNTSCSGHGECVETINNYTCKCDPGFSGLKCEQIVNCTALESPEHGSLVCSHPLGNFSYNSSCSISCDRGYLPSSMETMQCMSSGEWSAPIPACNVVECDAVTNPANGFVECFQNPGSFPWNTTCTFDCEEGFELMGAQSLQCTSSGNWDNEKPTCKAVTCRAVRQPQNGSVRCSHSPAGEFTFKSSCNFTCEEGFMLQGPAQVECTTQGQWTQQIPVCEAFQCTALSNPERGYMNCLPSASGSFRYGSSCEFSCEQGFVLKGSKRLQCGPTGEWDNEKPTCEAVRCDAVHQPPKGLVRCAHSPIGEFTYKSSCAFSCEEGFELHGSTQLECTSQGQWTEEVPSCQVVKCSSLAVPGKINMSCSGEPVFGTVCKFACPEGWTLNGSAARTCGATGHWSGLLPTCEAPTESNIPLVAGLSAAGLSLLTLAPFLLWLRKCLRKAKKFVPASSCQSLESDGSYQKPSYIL

O=C(O)c1ccc2c(c1)C(=O)OC2=O
inactive: [1]

Nc1ccc(C(=O)O)cc1
inactive: [2] | [3] | [4] | [5] | [6] | [7] | CD38, CD38 (gene 952) | CD40, CD40 (gene 958) | CD69, CD69 (gene 969) | [8] | [9] | [10] | [11] | [12] | [13] | [14]

CCCCCCC=O
inactive: [2] | [3] | [4] | [5] | [6] | [7] | CD38, CD38 (gene 952) | CD40, CD40 (gene 958) | CD69, CD69 (gene 969) | [8] | [9] | [10] | [11] | [12] | [13] | [14]

CCC1(C)C(=O)N(Cl)C(=O)N1Cl (stereo unspecified)
inactive: [2] | [3] | [4] | [5] | [6] | [7] | CD38, CD38 (gene 952) | CD40, CD40 (gene 958) | CD69, CD69 (gene 969) | [8] | [9] | [10] | [11] | [12] | [13] | [14]

CCN1CN(CC)CN(CC)C1
inactive: [2] | [3] | [4] | [5] | [7] | CD38, CD38 (gene 952) | CD40, CD40 (gene 958) | CD69, CD69 (gene 969) | [8] | [9] | [10] | [11] | [12] | [14]
active: [6] 2.22 µM | [13] 36.3 µM

CCCC(CC)c1ccccc1 (stereo unspecified)
active: [1] 10.4 µM

CCOC(=O)C1=NOC(c2ccccc2)(c2ccccc2)C1
inactive: [2] | [3] | [4] | [5] | [6] | [7] | CD38, CD38 (gene 952) | CD40, CD40 (gene 958) | CD69, CD69 (gene 969) | [8] | [9] | [10] | [11] | [12] | [13] | [14]

Oc1ccc(/C=C/c2cc(O)cc(O)c2)cc1
inactive: [2] | [4] | [5] | [6] | [7] | CD38, CD38 (gene 952) | CD40, CD40 (gene 958) | CD69, CD69 (gene 969) | [8] | [9] | [10] | [11] | [12] | [14]
active: [3] 2.5 µM | [13] 20 µM

CCCCCCOC(=O)CCCCC(=O)OCCCCCC
inactive: [2] | [3] | [4] | [5] | [6] | [7] | CD38, CD38 (gene 952) | CD40, CD40 (gene 958) | CD69, CD69 (gene 969) | [8] | [9] | [10] | [11] | [12] | [13] | [14]

CCNc1nc(NC(C)(C)C)nc(OC)n1
inactive: [2] | [4] | [5] | [7] | CD38, CD38 (gene 952) | CD40, CD40 (gene 958) | CD69, CD69 (gene 969) | [8] | [10] | [11] | [12] | [13] | [14]
active: [3] 0.0727 µM | [6] 5.59 µM | [9] 8.44 µM

CC/C=C\C/C=C\C/C=C\CCCCCCCC(=O)OC
active: [2] 13.9 µM | [3] 5.75 µM | [4] 17.5 µM | [5] 12.6 µM | [6] 13.7 µM | [7] 27.3 µM | CD38, CD38 (gene 952) 15.1 µM | CD40, CD40 (gene 958) 14.8 µM | CD69, CD69 (gene 969) 21.6 µM | [8] 33.8 µM | [9] 13 µM | [10] 37.2 µM | [11] 20 µM | [12] 20 µM | [13] 6.5 µM | [14] 29 µM
